From PubChem BioAssay
GDH-TPI inh: counter-screen for M. tuberculosis FBA inhibitors: GDH-TPI coupled enzymes; inhibition, % at 4.8 µM; GDH-TPI coupled enzyme counterscreen, NADH absorbance; AID 588335; 360,000 tested, 1.2% active; in the data active = inhibition above about 30%;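 also: 0% = DMSO wells and 100% = wells lacking the enzyme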
FBA Mtb inh: inhibits M. tuberculosis FBA enzyme; P9WQA3; purified M. tuberculosis FBA, fluorescence read-out; inhibition, % at 1 µM; 360,000 tested, 2.3% active; in the data active = inhibition above about 27%;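 also: 0% = vehicle and 100% = reference inhibitor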
Target sequence (P9WQA3 whole entry, looked up): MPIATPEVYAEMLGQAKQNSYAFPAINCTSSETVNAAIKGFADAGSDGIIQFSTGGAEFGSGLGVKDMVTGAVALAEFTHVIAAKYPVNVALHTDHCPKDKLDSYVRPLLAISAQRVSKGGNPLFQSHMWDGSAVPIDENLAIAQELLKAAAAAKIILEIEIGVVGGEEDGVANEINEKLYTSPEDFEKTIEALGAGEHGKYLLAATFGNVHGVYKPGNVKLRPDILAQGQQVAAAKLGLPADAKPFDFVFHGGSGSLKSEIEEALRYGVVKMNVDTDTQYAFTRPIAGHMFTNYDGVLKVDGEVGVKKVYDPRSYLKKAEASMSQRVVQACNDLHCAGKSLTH
Mtb BioA inh: inhibitors of Mycobacterium tuberculosis BioA enzyme; purified M. tuberculosis BioA enzyme, plate reader; AID 602481; 360,000 tested, 0.096% active; inhibition, % at 9.99 µM; in the data active = inhibition above about 40%
Vc quorum ag-1: inducers of Vibrio cholerae quorum light production without autoinducers; activation, % at 18.7 µM; 350,000 tested, 0.16% active; V. cholerae BH1578 lux reporter, luminescence, 6 h; in the data active = activation mostly above about 9.7%, no sharp cut-off
Vc quorum ag-2: inducers of V. cholerae quorum light production without autoinducers. shares compounds with Vc quorum ag-1. V. cholerae BH1578 lux reporter, luminescence, 6 h. activation, % at 50 µM. 620 tested, under 10 active. AID 602243; call rule not given here
* marks the source's active call; other numbers are inactive results; i = inactive; . = not tested or not shown; + = active, no number. Only some compounds are listed: those with a hit (about 3% of all), similar ones and a draw of the others.

SMILES | GDH-TPI inh | FBA Mtb inh | Mtb BioA inh | Vc quorum ag-1 | Vc quorum ag-2
O=C(Cc1cccc2ccccc12)Nc1ccc(Br)cc1C(=O)O | 15.4 | -0.1 | 3.6 | -0.9 | .
CCOC(=O)CSc1nc(N)c(C#N)c(-c2cccs2)c1C#N | 1.0 | 11.4 | -0.8 | 43.9* | 0.1
CCCc1cc(=O)oc2cc(C)cc(OCC(=O)Nc3ccc(S(N)(=O)=O)cc3)c12 | 7.1 | 19.2 | -1.8 | 0.5 | .
C[C@H](NC(=O)C[C@H]1C[C@@H]2c3cc(NC(=O)C4CCOCC4)ccc3O[C@@H]2[C@H](CO)O1)c1ccccc1 | . | . | -2.3 | . | .
COc1ccc(NC(=O)N(C)C[C@@H]2Oc3c(NC(=O)Nc4c(C)noc4C)cccc3C(=O)N([C@@H](C)CO)C[C@H]2C)cc1 | . | . | 0.5 | . | .
COc1cccc(CN(C)C(=O)CSC(C)C(=O)Nc2cc(C)on2)c1OC (centres undefined) | 2.1 | -3.5 | 0.1 | 1.8 | 0.0
CC(=O)N1[C@H](CO)[C@H]2c3ccccc3N(S(=O)(=O)c3ccccc3F)C[C@H]21 | . | . | -0.2 | . | .
CCOC(=O)c1[nH]c2ccc(F)cc2c1NC(=O)c1cc(OC)c(OC)c(OC)c1 | -1.7 | 5.4 | -2.9 | 7.4 | .
CCC(=O)N[C@@H]1CC[C@@H](CC(=O)NCc2cc(F)cc(F)c2)O[C@H]1CO | . | . | -0.5 | . | .
CC(=O)NC(=S)Nc1ccc(-c2nc3ccc(C)cc3s2)cc1 | 4.6 | 6.5 | -2.5 | i | .
Cc1cccc(C(=O)N2c3ccccc3C(=O)OC2c2ccc3c(c2)OCO3)c1 (centres undefined) | 1.7 | -1.9 | -3.5 | 32.1* | 3.9
O=[N+]([O-])c1ccc(N2CCOCC2)c2c1no[n+]2[O-] | 16.0 | -6.0 | -2.5 | 34.8* | 1.1
N#C[C@@H]1[C@H](c2ccc(-c3ccccc3F)cc2)[C@@H](CO)N1C(=O)Cc1ccccc1 | . | . | -1.2 | . | .
C[C@H](CO)N1C[C@H](C)[C@H](CN(C)C(=O)NC2CCCC2)Oc2ncc(/C=C/c3ccccc3)cc2C1=O | . | . | -0.8 | . | .
COc1ccc(S(=O)(=O)Nc2cccc3c2O[C@@H](CN(C)S(=O)(=O)c2ccc(Cl)cc2)[C@H](C)CN([C@@H](C)CO)C3=O)cc1 | . | . | -1.7 | . | .
O=C(COC(=O)C1CCC1)Nc1ccc(Oc2ccccc2)cc1 | 9.6 | -2.9 | 1.8 | 1.8 | 0.1
CCSc1nnc(NC(=O)c2ccc3ccccc3n2)s1 | 16.7 | 0.8 | . | 25.0 | 0.0
CCOC(=O)c1c(NC(=O)COC(=O)Cc2c[nH]c3ccccc23)sc(C(=O)N(C)C)c1C | 4.2 | 2.6 | 6.4 | 12.5 | 0.1
O=C(C[C@@H]1C[C@H]2c3cc(NS(=O)(=O)c4ccccc4)ccc3O[C@H]2[C@@H](CO)O1)NCC1CC1 | . | . | 0.2 | . | .
O=C(c1ccccc1)N1C[C@@H]2[C@H](c3ccccc31)[C@H](CO)N2C(=O)CN1CCOCC1 | . | . | -2.6 | . | .
COc1ccc(C(=O)NC(=S)Nc2ccc(CN3CCOCC3)cc2)cc1 | 5.2 | 3.0 | 0.4 | i | .
C[C@H]1CN([C@@H](C)CO)C(=O)c2cccc(NC(=O)c3cnccn3)c2O[C@@H]1CN(C)Cc1ccncc1 | . | . | 3.4 | . | .
Cc1noc(C)c1S(=O)(=O)N(C)C[C@H]1OCCCC[C@@H](C)Oc2ccc(NS(=O)(=O)c3ccc(Cl)cc3)cc2C(=O)N([C@@H](C)CO)C[C@@H]1C | . | . | -0.5 | . | .
CCOC(=O)C1CCCc2c1[nH]c1c(C(=O)O)cccc21 (centres undefined) | 9.2 | 3.8 | -0.6 | 12.5 | 0.6
COC(=O)c1ccccc1NC(=O)Cn1cc2c(n1)CCC(C)C2 (centres undefined) | -5.9 | -2.9 | -0.2 | 30.2* | 28.0
SMILES | GDH-TPI inh | FBA Mtb inh | Mtb BioA inh | Vc quorum ag-1 | Vc quorum ag-2
Cc1ccc(C)c(-n2c(Cc3cccs3)n[nH]c2=S)c1 | 3.1 | -0.2 | 0.6 | 13.3 | -0.2
Clc1ccsc1-c1ccnc(-n2cccc2)n1 | 3.1 | 6.6 | -1.5 | -2.1 | .
Cc1ccc(C(=O)N(CC(=O)NC2CCCC2)c2ccccc2C)s1 | -1.9 | 3.5 | . | i | .
COc1ccc(S(=O)(=O)Nc2ccc3c(c2)C(=O)N([C@H](C)CO)C[C@H](C)[C@H](CN(C)C(=O)Nc2ccccc2)OCCCC[C@@H](C)O3)cc1 | . | . | -5.5 | . | .
CCN(CC)CCCNC(=O)c1ccccc1C | 12.0 | 1.8 | -3.8 | i | .
Cc1cc(OC(F)F)ccc1NC(=S)NCCc1ccccc1 | 5.3 | -1.9 | 0.3 | 12.5 | -0.3
CC(C)NC(=O)Nc1ccc2c(c1)C(=O)N([C@@H](C)CO)C[C@@H](C)[C@@H](CN(C)C(=O)Cc1ccccc1)OCCCC[C@@H](C)O2 | . | . | 11.2 | . | .
Cc1cnc(C(=O)OCC(=O)NC(=O)NC(C)C)cn1 | -3.5 | 0.5 | -0.9 | 33.3* | -0.1
COc1ccc(NC(=O)N(C)C[C@H]2OCCCC[C@@H](C)Oc3ccc(NC(=O)Nc4ccc(C(F)(F)F)cc4)cc3C(=O)N([C@@H](C)CO)C[C@@H]2C)cc1 | . | . | -0.7 | . | .
CCn1c(SCC(=O)OC2CCCCC2)nnc1-c1ccncc1 | 9.5 | -4.7 | 2.5 | 16.7* | 0.0
CC(C)CC(=O)Nc1ccccc1N1CCN(C(=O)c2ccccc2)CC1 | -2.9 | 7.3 | 0.5 | 34.1* | 0.1
Cc1sc(N)nc1-c1ccc(Oc2ccccc2)cc1 | 15.4 | 4.2 | -3.4 | 45.8* | 65.7
O=c1c2ccccc2nnn1CSc1nnc(-c2cccnc2)n1-c1ccccc1F | -1.6 | 2.9 | 1.7 | 12.5 | -0.1
COc1cccc(CNC(=O)C2CSC3(C)CCC(=O)N23)c1 (centres undefined) | 4.2 | 1.8 | -0.5 | 14.3 | 0.0
O=C(CN1CCN(c2cccc(Cl)c2)CC1)N1CCCC1 | -8.0 | -13.9 | -1.5 | i | .
Cc1ccc(OCCNC(=O)c2ccco2)cc1C | -4.7 | -0.1 | 0.8 | + | 500.3
CC(C#N)On1c(SC(C)C#N)nc2ccccc2c1=O (centres undefined) | 7.7 | 2.8 | -1.5 | 12.5 | 1.3
C[C@@H]1CN([C@@H](C)CO)C(=O)Cc2cc(NS(=O)(=O)c3cn(C)cn3)ccc2O[C@H]1CN(C)S(=O)(=O)c1ccccc1 | . | . | -3.2 | . | .
CC(=O)N1CCC(=O)N(C(C)C)c2ccccc21 | 4.7 | 1.8 | . | 25.0* | 0.3
COc1cc2c(cc1OC)-c1cc(N3CCCc4ccccc43)nc(=O)n1CC2 | 15.7 | 0.9 | 3.5 | i | .
CCC1C2CN(C(C)=O)CC=C2C(C#N)=C(N)C1(C#N)C#N (centres undefined) | 6.4 | 6.3 | . | -0.3 | .
N#Cc1c(N)c(C(=O)c2ccccc2)n2c1CCCC2 | 19.4 | 0.5 | -0.7 | -0.5 | .
CC1CCN(c2ccccc2NC(=O)c2cc3ccccc3o2)CC1 | 4.9 | 2.2 | 0.6 | 97.2* | 0.3
COc1cc(OC)cc(-c2c(-c3cccs3)c3cc(-c4ccc(SC)cc4)ccc3n2C)c1 | 8.8 | -0.1 | 0.5 | -3.6 | .
COc1ccc(C2CC(c3ccco3)n3ncnc3N2)cc1 (centres undefined) | 4.0 | 10.6 | -2.5 | -0.2 | .
SMILES | GDH-TPI inh | FBA Mtb inh | Mtb BioA inh | Vc quorum ag-1 | Vc quorum ag-2
Cc1ccc(S(=O)(=O)Nc2ccc3c(c2)C(=O)N([C@H](C)CO)C[C@@H](C)[C@H](CN(C)C(=O)Nc2ccc(C(F)(F)F)cc2)O3)cc1 | . | . | -2.0 | . | .
O=C(NCCOc1ccc(Cl)cc1)c1ccco1 | 1.8 | 3.2 | 0.4 | 425.0* | 40.0
C[C@@H]1CCCCO[C@@H](CN(C)C(=O)c2ccccc2)[C@H](C)CN([C@@H](C)CO)C(=O)c2cc(NS(=O)(=O)c3cccs3)ccc2O1 | . | . | 0.0 | . | .
C[C@@H]1CCCCO[C@@H](CN(C)C(=O)Cc2ccccc2)[C@H](C)CN([C@H](C)CO)C(=O)c2cc(NS(=O)(=O)c3cn(C)cn3)ccc2O1 | . | . | -1.7 | . | .
Cc1ccsc1C(=O)N1CCN(S(=O)(=O)c2cccc(F)c2)CC1 | -9.8 | 2.3 | 0.7 | -14.3 | .
Cc1ccccc1N(C(=O)c1snc(C(N)=O)c1N)C(C(=O)NCC1CCCO1)c1ccc(N(C)C)cc1 (centres undefined) | 9.6 | 2.6 | -2.2 | i | .
